# Laboratory results as given in the supplement of paper PMC6555819.
# Assays:
# Assay in all cases: PBM binding z-score (relative to random genomic background probes); higher = stronger binding; sequences stand for … in GC…GCGATTGACAGCGTAGAATGAAGG
# [1] = system: FXR:RXRa (NR concentration 270 nM, RXRa partner concentration 90 nM)
# Method in brief: (§1)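 Scanned fluorescence from custom Agilent 4×180K protein-binding microarrays was regression-normalized. Binding z-scores use random background probes as reference. Ligand-free nuclear receptor dimers were incubated on the arrays for 1 h and detected with antibodies against each partner (one per run).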
# [2] = system: LXRa:RXRa (NR concentration 270 nM, RXRa partner concentration 90 nM)
# Method in brief: as §1
# [3] = system: LXRa homodimer (NR concentration 270 nM)
# Method in brief: as §1
# [4] = system: LXRb:RXRa (NR concentration 270 nM, RXRa partner concentration 90 nM)
# Method in brief: as §1
# [5] = system: LXRb homodimer (NR concentration 270 nM)
# Method in brief: as §1
# [6] = system: PPARa:RXRa (NR concentration 270 nM, RXRa partner concentration 90 nM)
# Method in brief: as §1
# [7] = system: PPARg:RXRa (NR concentration 180 nM, RXRa partner concentration 90 nM)
# Method in brief: as §1
# [8] = system: PPARg:RXRa 270nM:90nM, anti-RXR (NR concentration 270 nM, RXRa partner concentration 90 nM)
# Method in brief: as §1
# [9] = system: PPARg:RXRa 30nM:10nM, anti-RXR (NR concentration 30 nM, RXRa partner concentration 10 nM)
# Method in brief: as §1
# [10] = system: PPARg:RXRa 90nM:30nM, anti-RXR (NR concentration 90 nM, RXRa partner concentration 30 nM)
# Method in brief: as §1
Sequence,PBM binding z-score [1],PBM binding z-score [2],PBM binding z-score [3],PBM binding z-score [4],PBM binding z-score [5],PBM binding z-score [6],PBM binding z-score [7],PBM binding z-score [8],PBM binding z-score [9],PBM binding z-score [10]
AGAATGAGGTGAAGATCAGGGAAACAGAATACAT,0.903,0.457,-0.113,0.85,-0.114,2.91,2.33,2.21,0.859,1.5
TCTCGGAGGACACGAAAGGTCAAAGCTCGACATC,4.46,5.45,6.31,4.92,0.987,4.72,2.15,3.75,2.79,3.33
TCTATTAGTTGATTAGGGCAATCGAAACAGCGGA,0.665,0.828,0.306,0.766,0.542,0.871,0.0917,2.06,3.7,2.93
CGAACTAGGTCAGAACACGACAGTGAAGGATGAT,1.16,0.462,-0.145,0.53,-0.0845,3.26,5.4,4.53,1.68,3.56
ACAGACAGGTGAGTGAAGGTTACTCAGCTGGACG,0.506,0.708,-0.297,-0.125,-0.739,0.764,0.848,0.505,-0.0853,0.0538
TCTAGTTGGTCAAAGGTCACACTCTCGAAATGCG,5.93,5.66,3.78,5.32,1.9,6.47,11.1,9.87,10.5,10.6
ATCTCTAGGTAAAGTTCAGTGGAAGATCGATAGA,1.56,2.02,1.68,1.29,1.27,2.23,2.75,3.85,2.32,3.46
GCAGACAGGTGGAACGCAGGTAACTCAGGGTGGC,-0.427,-0.547,-0.822,-0.84,-1.13,-0.427,0.342,-0.6,-0.85,-1.06
CGAACTAGGTCAGGACAGGACAGTGAAGGATGAT,1.85,0.936,-0.238,0.443,-0.587,3.13,5.98,5.1,2.35,4.11
GATACAGGGTCAAGTCCAGAGTACGCGTATTGAT,7.3,4.84,0.0543,4.3,0.511,5.77,5.91,5.85,2.51,4.33
GCTGCTAGGTCAACTGATGGTCTGCTAAAGCTCG,3.83,2.66,-0.135,1.8,0.0375,3.45,2.31,2.78,0.103,1.81
TGAATGAGGTTATAAGACCAGGGAACGTTGCAAA,1.42,1.55,-0.275,0.883,-0.347,2.44,1.25,1.65,0.679,1.33
TCATGTAGATCAAGCAGGTTAAGAAAGCCTGAGT,0.865,0.684,-0.0467,0.774,-0.523,0.929,-0.116,1.74,3.28,2.36
AGTCAAAGTTCACTAGGTAACGTTAGATTCAGCT,5.17,5.24,3.17,2.95,1.04,4.7,7.15,6.57,3.45,6.1
TCTAGTTGGTCAAAGGTGACACACTCGAAATGCG,1.46,1.67,0.489,2.08,0.376,4.71,8.48,8.54,8.19,8.69
TCTATTAGTTGATTAGGGCTACCGAAACAGCGGA,0.263,0.345,-0.0589,0.351,0.304,0.505,0.0193,2.26,3.84,2.98
TCATATACGTAAACAGGTGAAAGTCCGTAAGTTA,1.15,1.2,0.468,1.33,0.615,1.75,1.14,2.99,4.45,3.61
GCTAGTTGGTCAGGAAAAGGTCACACACCGGTCG,3.35,3.85,3.43,3.75,0.375,4.05,2.57,3.82,1.41,3.07
CGGCCAAGGTCAATGCTAGGTCAGTGAAAGCATT,6.95,5.47,1.75,4.08,0.00864,5.19,4.4,4.78,1.47,3.21
GCTAGCAGGCCATTTGGATCACTCAATGACGGGC,-0.129,-0.387,-0.841,-0.881,-0.721,-0.45,0.511,-0.386,-0.566,-0.739
GTACCAAGGTGAATAGGTCGTTGGTGAGTAGGCG,0.874,0.844,-0.171,0.388,-0.834,2.25,1.17,1.93,0.116,1.13
CCTACTGGGCCATCAGGTCATTCATATCAACGTT,1.41,1.28,1.89,1.61,-0.0742,2.72,2.7,3.47,1.16,2.86
TCTTGTAGATCAGCAGGTTAAGCAAGCTGGCCAA,0.0214,0.292,-0.676,0.24,-0.51,0.793,-0.47,1.26,2.15,1.62
ATATGTAGGTTCAGGGTCATTCAGGTTGGTTCGC,4.82,4.56,2.81,4.44,1.46,5.2,7.3,7.14,6,7.46
